The nature of assay [1]: Primary qHTS for inhibitors of nuclear receptor binding SET domain protein 2 (NSD2) in an isogenic RCH-ACV NSD2 p.E1099K mutant (9B) (AID 1645876). Further: nearly all actives have a fitted effect of over 70% in size. Further: potency means the concentration at half of the fitted maximal effect.
Assay [2] can be described thus: Primary qHTS for inhibitors of nuclear receptor binding SET domain protein 2 (NSD2) in an RCH-ACV wild type WT cells (2C) (AID 1645877). Further: nearly all actives have a fitted effect of over 70% in size. Further: potency means the concentration at half of the fitted maximal effect.
A short description of assay [3]: NCATS anti-infectives library activity on HEK293 viability as a counter-qHTS vs the C. elegans viability qHTS (AID 1745854). Further: on the % scale 0 is the no-effect control and ±100 the full control effect. Summed up: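 Cytotoxicity counter-screen to a worm viability qHTS: CellTiter-Glo luminescence read 10 min after reagent addition. Compounds (final up to 41.7 uM, a 1:5 dilution series) incubated 24 hr at 37C with 1,500 HEK293 cells per well; digitonin control.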

The target of assay [4] is Phospholipid hydroperoxide glutathione peroxidase GPX4 (Homo sapiens) (UniProt P36969). Description: Primary qHTS Assay for Inhibitors of Recombinant Selenoprotein Glutathione Peroxidase 4 (GPX4) (AID 1845192). Further: on the % scale 0 is the no-effect control and ±100 the full control effect; nearly all actives have a fitted effect of over 65% in size. The settings on record: outcome: dose series up to 50 µM unless noted. In short, it runs like this:
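qHTS, GR-coupled: GPX4 200 nM + cpd 30 min RT → GSH 1 mM, NADPH 0.5 mM, GR 100 nM → CHP 0.5 mM start; fluor 340/450 at t0 and t15 min; no-enzyme wells as control.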

A short description of assay [5]: qHTS drug screen for cell cycle checkpoint inhibitors in PARPi-resistant BRCA-mutant ovarian cancer cell lines. (AID 1963452; calls by dose curve). The settings on record: PEO1/OlaR viability, CellTiter-Glo luminescence, 96 h, stronger effect = lower value. Summed up:
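PEO1, PEO4 and PEO1/OlaR ovarian cancer cells, 600 per well, exposed 96 h at 37C to a dilution series. Viability read by CellTiter-Glo luminescence, normalized to DMSO and empty wells; activity summarized as Z-AUC.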

Assay [6] can be described thus: Tertiary RLuc qRT-PCR qHTS assay for Zika virus inhibitors (AID 1347169). Further: top concentration of the series differs between compounds; on the % scale 0 is the no-effect control and ±100 the full control effect; nearly all actives have a fitted effect of over 55% in size. Summed up: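 Vero cells (1,000/well) infected with recombinant ZIKV-RLuc (Cambodian) at MOI 1-2 after compound addition, 48-72 hrs at 37 degrees C. Live-cell Renilla luciferase substrate added; luminescence read after 1-1.5 hrs.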
The target of assay [7] is Cytochrome P450 3A4 (Homo sapiens) (UniProt P08684). The experiment in a line: qHTS Assay for Inhibitors and Substrates of Cytochrome P450 3A4 (AID 884). Further: nearly all actives have a fitted effect of over 50% in size. Further: potency means the concentration at half of the fitted maximal effect. In short, it runs like this:
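Luminescent readout of luciferin produced by CYP3A4 (20 nM) dealkylation of Luciferin-PPXE, 25 uM (its KM). NADPH-driven reaction ran 60 min at RT after 10 min compound preincubation; data scaled to 57 uM ketoconazole as 100% inhibition.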

Assay [8] deals with Cytochrome P450 1A2 (Homo sapiens) (UniProt P05177). The experiment in a line: p450-cyp1a2 (AID 410; calls by dose curve; further: potency means the concentration at half of the fitted maximal effect;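 on activity change, negative = inhibition: -100% = full effect of reference inhibitor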). Summed up:
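Luminescent demethylation readout: Luciferin-ME (100uM, equal to Km) turned over by 20nM CYP1A2 for 60 min at room temperature after NADPH regeneration addition, following 10 min compound preincubation. Normalization used 57 uM furafylline as full inhibition.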

For assay [9], the target named is Cytochrome P450 2D6 (Homo sapiens) (UniProt P10635). Description: qHTS Assay for Inhibitors and Substrates of Cytochrome P450 2D6 (AID 891). Further: nearly all actives have a fitted effect of over 60% in size. Further: potency means the concentration at half of the fitted maximal effect. In short, it runs like this:
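Luminescent read-out of luciferin formed by 5 nM human CYP2D6 demethylating 30 uM Luciferin-ME EGE (Km level) over 60 min at room temperature after NADPH regeneration addition. Data normalized to full inhibition by 1.43 uM quinidine.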

Assay [10] can be described thus: AP1 Signaling Pathway (AID 357; active means well fitted curve in either direction with a large enough effect, not every such curve was filed as active; further: on the % scale 0 is the no-effect control and ±100 the full control effect). The settings on record: ME-180 AP-1-bla reporter, EGF-induced, beta-lactamase ratio, 5 h; at 38 µM (top of the series). In short, it runs like this: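 AP-1-bla ME-180 cells, Opti-MEM + 0.5% dialyzed FBS, plated overnight 37 °C. Cpd titration + EC50 EGF, 5 h 37 °C. CCF4 2.5 h RT; ex 405, em 460/530 ratio → %activity, AC50.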
Assay [11] in a line: NFAT Signaling Pathway (AID 444; active means well fitted curve in either direction with a large enough effect, not every such curve was filed as active;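 further: carbachol stimulus at about its EC50 of 1 µM final; on the % scale 0 is the no-effect control and ±100 the full control effect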). The settings on record: Jurkat NFAT-bla M1, carbachol, beta-lactamase ratio, 5 h; at 38 µM (top of the series). Summed up: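 Jurkat cells carrying an NFAT-driven β-lactamase reporter and co-transfected muscarinic M1 receptor were treated with compound plus carbachol (1 uM final, an EC50 level) for 5 h at 37 °C. CCF4 loading followed for 1 h at RT; 460/530 nm ratio gave %activity.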

Assay [12] can be described thus: Stat Signaling Pathway (AID 446; active means well fitted curve in either direction with a large enough effect, not every such curve was filed as active;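 further: ME-180 cervical cancer cells given 40 pM IL-6 alongside compound; SIE-controlled beta-lactamase reporter measured as 460/530 nm FRET emission ratio; on the % scale 0 is the no-effect control and ±100 the full control effect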). The settings on record: ME-180 (cervical carcinoma) SIE beta-lactamase reporter, IL-6 stimulated, 5 h; at 38 µM (top of the series). Summed up: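 Overnight-plated ME-180 cells bearing a STAT Inducible Element beta-lactamase reporter; 5 h co-exposure to compound and 40 pM IL-6; values normalized to 300 pM IL-6 and 125 nM JAK inhibitor controls.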
In assay [13] the target is Guanine nucleotide-binding protein G(i) subunit alpha-1 (Homo sapiens) (UniProt P63096). Description: qHTS Assay for Inhibitors of RGS12 GoLoco Motif Activity (Green Fluorophore) (AID 879).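 Further: 0% = labeled peptide with Gαi1 and full inhibition = labeled peptide alone without protein; negative values mean loss of peptide binding seen as reduced polarization.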 In short, it runs like this: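 A drop in FITC polarization marked displacement of the FITC-tagged RGS12 GoLoco peptide (10 nM) from Gαi1 (50 nM). Compounds were incubated 10 min at room temperature in Tris pH 7.5 buffer containing 150 mM NaCl, 0.1 mM GDP and 0.05% NP40; unlabeled peptide titration served as control.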

For assay [14], the target named is Cytochrome P450 3A4 (Homo sapiens) (UniProt P08684). Description: qHTS Assay for Activators of Cytochrome P450 3A4 (AID 885). Further: nearly all actives have a fitted effect of over 65% in size. Summed up: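 Using 20nM recombinant human CYP3A4 in potassium phosphate (200mM), substrate Luciferin-PPXE at 25uM, luminescent luciferin detection followed a 60-min RT NADPH reaction; data scaled to 57 uM ketoconazole.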
Assay [15] in a line: qHTS Assay for Identification of Small Molecule Agonists for Thrombopoietin (TPO) Signaling Pathway (AID 917). Further: on the % scale 0 is the no-effect control and ±100 the full control effect. Summed up:
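Stimulation at the TPO EC50 (26 pM final) was used to detect activators. Ba/F3 mouse cells bearing human TPO receptor and a luciferase reporter under the Glycoprotein IIb promoter were exposed to compounds for 24 hrs at 37 C.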

Assay [16] deals with Pyruvate kinase (Leishmania mexicana) (UniProt Q27686). Description: qHTS Validation Assay for Inhibitors of Leishmania Mexicana Pyruvate Kinase (AID 945).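 Further: 0% = DMSO only neutral control wells.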 In short, it runs like this:
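Eight-point qHTS titrations; enzyme 0.2 nM LmPYK (E451W mutant); substrates 0.5 mM PEP, 0.1 mM ADP; 7 mM MgCl2; 1 h room temperature; PKLight luminescence normalized to neutral control.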

Assay [17] addresses Alpha-galactosidase A (Homo sapiens) (UniProt P06280). Description: Counterscreen for Glucocerebrosidase Inhibitors: qHTS Assay for Human alpha-Galactosidase at pH 4.5 (AID 992). Further: 0% is about no effect. Summed up:
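Each compound is preincubated briefly with 2 nM enzyme before substrate addition (80 uM); plates then sit 20 min at ambient temperature, are quenched with 1M NaOH/1M glycine, and read fluorometrically.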

Assay [18] has as its target alpha-glucosidase (Oryza sativa, rice) (UniProt Q653V4). Description: Counterscreen for Glucocerebrosidase Inhibitors: qHTS Assay for Rice alpha-Glucosidase at pH 5.0 (AID 997).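 Further: 0% = full activity with enzyme and -100% = basal without enzyme.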 Summed up:
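Endpoint fluorogenic assay at pH 5.0: compounds (0.7 nM to 77 uM) titrated against 4 nM rice enzyme and 400 uM 4-MU-alpha-glucoside for 20 min at room temperature; NaOH/glycine stop, read ex 365/em 440 nm, Hill-fitted AC50.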

Where [19] appears, read: measured here: PEO1 parental Z-AUC.

“And” between values parts separate entries of the source, which are not always exact repeats. Equal values may be shown once. Records with an inconclusive call do not appear. The source made the active and inactive calls. Unless noted, the call rests on the fitted dose curve; in most records, active means well fitted curve in the direction sought with a large enough effect; inconclusive means small, poorly fitted or top-dose-only effect, or another doubt; inactive means no such curve, though single readings can be large; an effect the other way counts as inactive or inconclusive. Positions of bridges follow the written chain, without caps; N, C: chain ends. Non-standard residues stand in square brackets, D forms with d. Residues, ends and D or L forms follow the SMILES beside them. ξ: configuration not given here. *: point of attachment. ξDab(CH2SO3H) = NC(CCNCS(=O)(=O)O)C(=O)O; Octanoyl(6-Me) = CCC(C)CCCCC(=O)*; Dab = NCC[CH](N)C(=O)O

Cytochrome P450 1A2 (Homo sapiens), sequence (P05177 whole entry, looked up): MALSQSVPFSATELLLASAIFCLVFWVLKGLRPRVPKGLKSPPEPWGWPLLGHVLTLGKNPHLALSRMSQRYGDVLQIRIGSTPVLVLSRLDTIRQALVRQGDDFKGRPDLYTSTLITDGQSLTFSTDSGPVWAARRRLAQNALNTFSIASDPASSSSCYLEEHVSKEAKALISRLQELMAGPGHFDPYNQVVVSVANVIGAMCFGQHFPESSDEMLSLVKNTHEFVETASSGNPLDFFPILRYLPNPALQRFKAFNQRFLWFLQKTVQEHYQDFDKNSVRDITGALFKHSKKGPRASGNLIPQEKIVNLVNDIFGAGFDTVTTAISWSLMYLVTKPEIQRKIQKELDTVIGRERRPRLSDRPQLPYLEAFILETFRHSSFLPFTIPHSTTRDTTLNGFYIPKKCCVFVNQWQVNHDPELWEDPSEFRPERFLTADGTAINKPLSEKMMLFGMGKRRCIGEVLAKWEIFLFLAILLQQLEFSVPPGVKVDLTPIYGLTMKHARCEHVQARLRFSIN
Cytochrome P450 3A4 (Homo sapiens), sequence (P08684 whole entry, looked up): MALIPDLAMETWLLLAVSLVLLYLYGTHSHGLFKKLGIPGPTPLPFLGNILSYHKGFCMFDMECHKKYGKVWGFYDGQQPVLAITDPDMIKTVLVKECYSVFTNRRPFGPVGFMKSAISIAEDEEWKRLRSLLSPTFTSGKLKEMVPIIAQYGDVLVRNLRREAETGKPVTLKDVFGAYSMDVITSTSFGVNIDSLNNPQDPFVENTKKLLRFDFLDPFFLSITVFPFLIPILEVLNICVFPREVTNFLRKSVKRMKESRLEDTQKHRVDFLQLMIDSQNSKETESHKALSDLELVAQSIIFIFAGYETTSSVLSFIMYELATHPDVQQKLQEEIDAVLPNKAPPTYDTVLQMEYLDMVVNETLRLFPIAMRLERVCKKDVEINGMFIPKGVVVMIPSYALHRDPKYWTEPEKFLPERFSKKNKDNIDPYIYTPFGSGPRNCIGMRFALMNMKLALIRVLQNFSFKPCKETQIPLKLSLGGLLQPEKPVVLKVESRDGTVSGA
Cytochrome P450 2D6 (Homo sapiens), sequence (P10635 whole entry, looked up): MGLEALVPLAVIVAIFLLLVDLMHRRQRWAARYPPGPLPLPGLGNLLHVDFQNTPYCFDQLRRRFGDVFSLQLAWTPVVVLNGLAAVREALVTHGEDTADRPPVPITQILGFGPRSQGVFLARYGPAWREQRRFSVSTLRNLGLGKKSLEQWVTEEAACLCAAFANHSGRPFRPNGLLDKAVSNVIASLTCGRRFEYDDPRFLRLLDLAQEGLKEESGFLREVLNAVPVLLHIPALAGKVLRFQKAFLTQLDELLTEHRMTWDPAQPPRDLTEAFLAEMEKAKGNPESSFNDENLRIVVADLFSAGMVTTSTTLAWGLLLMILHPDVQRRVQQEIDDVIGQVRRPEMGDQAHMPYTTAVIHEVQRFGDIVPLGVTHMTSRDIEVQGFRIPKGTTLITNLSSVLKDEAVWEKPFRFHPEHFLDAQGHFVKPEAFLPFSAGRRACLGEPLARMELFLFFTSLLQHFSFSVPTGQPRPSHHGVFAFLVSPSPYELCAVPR
Phospholipid hydroperoxide glutathione peroxidase GPX4 (Homo sapiens), sequence (P36969 whole entry, looked up): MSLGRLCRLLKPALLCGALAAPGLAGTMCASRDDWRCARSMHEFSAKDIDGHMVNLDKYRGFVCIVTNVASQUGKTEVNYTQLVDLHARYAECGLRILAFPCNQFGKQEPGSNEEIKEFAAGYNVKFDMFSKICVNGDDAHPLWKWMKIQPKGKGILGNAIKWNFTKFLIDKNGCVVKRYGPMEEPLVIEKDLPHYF
Guanine nucleotide-binding protein G(i) subunit alpha-1 (Homo sapiens), sequence (P63096 whole entry, looked up): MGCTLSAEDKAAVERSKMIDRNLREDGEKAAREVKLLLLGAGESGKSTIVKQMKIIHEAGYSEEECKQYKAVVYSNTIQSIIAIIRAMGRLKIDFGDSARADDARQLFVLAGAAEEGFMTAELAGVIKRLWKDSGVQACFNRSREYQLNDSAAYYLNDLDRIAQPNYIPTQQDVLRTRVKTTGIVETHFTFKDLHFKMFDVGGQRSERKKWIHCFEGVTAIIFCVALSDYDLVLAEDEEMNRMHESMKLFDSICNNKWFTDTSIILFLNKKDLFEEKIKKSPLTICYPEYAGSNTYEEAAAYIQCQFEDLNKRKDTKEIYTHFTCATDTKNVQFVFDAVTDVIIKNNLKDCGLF
Alpha-galactosidase A (Homo sapiens), sequence (P06280 whole entry, looked up): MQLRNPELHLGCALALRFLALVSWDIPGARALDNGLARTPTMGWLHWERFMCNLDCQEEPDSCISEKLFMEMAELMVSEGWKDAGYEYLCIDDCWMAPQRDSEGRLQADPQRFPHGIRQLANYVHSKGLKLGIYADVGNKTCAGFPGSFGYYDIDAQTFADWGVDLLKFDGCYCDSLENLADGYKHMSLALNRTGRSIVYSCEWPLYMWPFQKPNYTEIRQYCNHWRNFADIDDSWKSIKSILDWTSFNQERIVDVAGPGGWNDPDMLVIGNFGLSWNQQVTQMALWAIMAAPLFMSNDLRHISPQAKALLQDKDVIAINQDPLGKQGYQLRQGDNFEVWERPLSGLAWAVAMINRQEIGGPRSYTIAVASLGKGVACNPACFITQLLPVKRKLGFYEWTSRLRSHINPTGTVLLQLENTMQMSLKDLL
Pyruvate kinase (Leishmania mexicana), sequence (Q27686 2-499 E452W): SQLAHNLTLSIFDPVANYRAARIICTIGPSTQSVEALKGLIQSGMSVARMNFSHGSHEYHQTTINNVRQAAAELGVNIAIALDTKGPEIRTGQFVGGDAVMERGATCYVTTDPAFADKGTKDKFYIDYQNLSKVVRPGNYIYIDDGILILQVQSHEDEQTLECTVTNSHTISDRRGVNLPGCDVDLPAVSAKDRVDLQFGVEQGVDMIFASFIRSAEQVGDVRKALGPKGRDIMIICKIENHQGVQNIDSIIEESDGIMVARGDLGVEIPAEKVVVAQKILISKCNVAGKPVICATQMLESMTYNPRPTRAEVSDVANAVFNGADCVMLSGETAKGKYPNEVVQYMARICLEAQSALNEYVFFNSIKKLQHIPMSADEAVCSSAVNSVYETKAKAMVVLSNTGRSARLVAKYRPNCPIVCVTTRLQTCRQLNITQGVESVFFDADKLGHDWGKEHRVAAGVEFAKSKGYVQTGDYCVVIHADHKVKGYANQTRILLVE

For the compound `CC1(C)CC[C@]2(C(=O)O)CC[C@]3(C)C(=CC[C@@H]4[C@@]5(C)C[C@@H](O)[C@H](O)C(C)(C)[C@@H]5CC[C@]43C)[C@@H]2C1`, the Potency entry in assay [1], in assay [2] and in [4] was “inactive” throughout. The result in assay [3] was inactive. Moreover, the Z-AUC in [5] was 1.45 (inactive); in [5] (setting [19]) it was 0.722; in [5] (measured here: PEO4 Z-AUC), 0.511.
Turning to `CCC(C)CCCCC(=O)NC(CCNCS(=O)(=O)O)C(=O)NC(C(=O)NC(CCNCS(=O)(=O)O)C(=O)NC1CCNC(=O)C(C(C)O)NC(=O)C(CCNCS(=O)(=O)O)NC(=O)C(CCNCS(=O)(=O)O)NC(=O)C(CC(C)C)NC(=O)C(CC(C)C)NC(=O)C(CCNCS(=O)(=O)O)NC1=O)C(C)O` (centres undefined) ({Octanoyl(6-Me)}-[ξDab(CH2SO3H)]T[ξDab(CH2SO3H)][Dab][ξDab(CH2SO3H)]LL[ξDab(CH2SO3H)][ξDab(CH2SO3H)]T; lactam 4-C; configuration not given here), in assay [6], the Potency entry is “inactive”.
Take `Cc1ccc(OCC(=O)Nc2ccc(C(=O)OCc3cc(=O)n4nc(C5CC5)sc4n3)cc2)cc1`: in assay [6], the Potency result was “inactive”.
Turning to `COc1cc(/C=C/C(=O)O)ccc1O`, in assay [7], the Potency entry was “inactive”.
With `CC(C)CN1CC(COc2ccc3ccccc3c2)Oc2ccnc(-c3ccc(OCC(=O)O)cc3)c2C1=O` (centres undefined), in assay [6], the Potency entry was “inactive”.
On to `O=c1oc2ccc3ccccc3c2cc1-c1nnc(Nc2cc(C(F)(F)F)ccc2Cl)s1`, for which the Potency result in [6] is “inactive”.
Take `COc1c(O)cc2oc(-c3ccccc3)cc(=O)c2c1O`: the outcome in assay [3] was inactive.
For `Nc1ccc(-c2cnc(N)c(-c3ccc(Cl)cc3)c2)cn1`, the Potency in assay [1] and in assay [2] was 14.6 µM (active) in each case.
For `CCCC(NC(=O)/C(C#N)=C/c1cccc(Br)n1)c1ccccc1` (centres undefined), the Potency in assay [1] was 2.91 µM (active); in assay [2], 3.26 µM (active).
Turning to `Clc1ccc(-c2nc3sccn3c2/C=N/OCc2ccc(Cl)c(Cl)c2)cc1`, the Potency entry in assay [1], in [2] and in assay [4] was “inactive” in each case. Further, the Z-AUC in [5] was 1.14 (inactive); in [5] (setting [19]), 1.09; in [5] (measured here: PEO4 Z-AUC) it was 1.23.
In the case of `C=C[C@@]1(C)CC(=O)[C@@]2(O)[C@@]3(C)[C@@H](O)CCC(C)(C)[C@@H]3[C@H](O)[C@H](OC(C)=O)[C@@]2(C)O1`, the Potency in assay [8] is 31.6 µM (active).
In the case of `O=C(c1ccc(F)cc1)C1CCN(CCCCc2ccccc2)CC1`, the Potency result in assay [7] was “inactive”. Further, the Potency in assay [9] was 0.0126 µM (active).
Turning to `O=C(O)Cc1cc2ccccc2nc1C(=O)O`, the Potency result in assay [8] was “inactive”.
Regarding `COc1ccc2c(c1)c(CC(=O)N1CCOCC1)c(C)n2C(=O)c1ccc(Cl)cc1`, the activity change, negative = inhibition in [10] was -8.4% (inactive); in assay [11], 2.03% (inactive). For the same compound, the Potency in [8] is 12.6 µM (active) and 25.1 µM (active); in assay [7], 5.01 µM (active). For the same compound, in [12], the activity, negative = inhibition is -6.17% (inactive). The compound was called inactive in assay [13], in assay [17] and in assay [18]. Further, the Potency result in [14], in assay [9], in assay [15] and in assay [16] was “inactive” in each case.

Source of the values: PubChem BioAssay (NCATS).
